Among the data in PubChem BioAssay AID1159580 (chemical genetic matrix, 2015) are normalized growth values, retold here.

Hit rate of the full screen: of about 5,500 compounds, about 2,000 (36%) were called active. Inconclusive results (about 18%) are left out. The list shows a part of the results. A number with no mark means an inactive call. No stated cut-off is given here; in the data, active means normalized growth mostly below about 0.91 (no sharp cut-off); inconclusive means no clear call, values can overlap the other calls; inactive means mostly above about 0.92.

The assay is described as follows: chemical genetic growth profiling, strain panel (AID 1159580).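 Further: tested at 20 µM; growth read once vehicle control cultures reached saturation at 30 °C; 1 = growth at the plate median or of vehicle wells; lower values mean less growth of the strain.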 The following applies: growth OD.
[1] abbreviates: S. cerevisiae deletion strains, locus YAL040C, strain CLN3, active compounds read low.
[2] abbreviates: S. cerevisiae deletion strains, locus YCL061C, strain MRC1 (second series), active compounds read low.
The mark [3] stands for this setting: S. cerevisiae deletion strains, locus YDR150W, strain NUM1, active compounds read low.
Where [4] appears, read: S. cerevisiae deletion strains, locus YDR363W, strain ESC2, active compounds read low.
[5] abbreviates: S. cerevisiae deletion strains, locus YER002W, strain NOP16, active compounds read low.
Setting [6] is: S. cerevisiae deletion strains, locus YGR078C, strain PAC10, active compounds read low.
The mark [7] stands for this setting: S. cerevisiae deletion strains, locus YMR263W, strain SAP30, active compounds read low.
[8] abbreviates: S. cerevisiae deletion strains, locus YNL153C, strain GIM3, active compounds read low.
The mark [9] stands for this setting: S. cerevisiae deletion strains, locus YNL175C, strain NOP13, active compounds read low.
Setting [10] is: S. cerevisiae deletion strains, locus YNL197C, strain WHI3, active compounds read low.
[11] abbreviates: S. cerevisiae deletion strains, locus YNL224C, strain SQS1, active compounds read low.
[12] abbreviates: S. cerevisiae deletion strains, locus YOR083W, strain WHI5 (second series), active compounds read low.
Setting [13] is: S. cerevisiae deletion strains, locus YPL055C, strain LGE1, active compounds read low.
[14] abbreviates: S. cerevisiae deletion strains, locus YMR307W, strain GAS1, active compounds read low.
The mark [15] stands for this setting: S. cerevisiae deletion strains, locus YNL322C, strain KRE1, active compounds read low.
Where [16] appears, read: S. cerevisiae deletion strains, locus YPL241C, strain CIN2, active compounds read low.
[17] abbreviates: S. cerevisiae deletion strains, locus YAL013W, strain DEP1, active compounds read low.
Setting [18] is: S. cerevisiae deletion strains, locus YJR075W, strain HOC1, active compounds read low.

`CCCCCCCCCC(=O)NC(CN1CCOCC1)[C@H](O)c1ccccc1` (stereo partly drawn): the normalized growth runs as follows: under setting [1], 0.989; under setting [2], 0.987; under setting [3], 0.977; under setting [4], 0.942; under setting [5], 0.963; under setting [6], 0.97. For the same compound, the normalized growth is 1 under setting [7]; 0.941 under setting [8]; 0.962 under setting [9]; 0.944 under setting [10]; 0.978 under setting [11]; 0.971 under setting [12]. Besides, the normalized growth under setting [13] was 0.957.
For `CC[C@H](NC(=O)c1c(C)c(-c2ccccc2)nc2ccccc12)c1ccccc1`, the normalized growth is, setting by setting: under setting [1], 1.03; under setting [3], 0.987; under setting [4], 1.04; under setting [5], 1.02; under setting [14], 1.06; under setting [8], 0.979. Moreover, the normalized growth runs as follows: under setting [9], 1.03; under setting [10], 1.04; under setting [11], 1; under setting [15], 0.995; under setting [12], 1.07; under setting [16], 0.987.
In the case of `CCCCCCCCCC[Si](C)(C)CCC(=O)NC(Cc1ccc(C)cc1)c1ccccc1` (stereo not drawn), the normalized growth is 1.03 under setting [1]; 0.974 under setting [4]; 1.11 [resistant] (active) under setting [5]; 0.998 under setting [7]; 1.01 under setting [14]; 1.05 under setting [9]. The normalized growth was 1.17 [resistant] (active) under setting [11] and 1 under setting [13].
With `N#C/C(=C\c1ccc(O)c(O)c1)C(=O)NCc1ccccc1`, the normalized growth reads like this: under setting [17], 0.997; under setting [1], 0.984; under setting [2], 1; under setting [3], 1; under setting [4], 1; under setting [5], 1.01. Also, the normalized growth is 1.01 under setting [6]; 0.992 under setting [18]; 1.01 under setting [7]; 1 under setting [14]; 1.02 under setting [8]; 1.01 under setting [9]. Moreover, the normalized growth runs as follows: under setting [10], 1.02; under setting [11], 0.999; under setting [12], 1.03; under setting [16], 1.
Take `N#CC(C#N)=C(N)/C(C#N)=C/c1ccc(O)cc1`: the normalized growth is 0.962 under setting [1]; 0.998 under setting [2]; 0.999 under setting [4]; 1 under setting [5]; 1 under setting [6]; 1.04 (S. cerevisiae deletion strains, locus YGR229C, strain SMI1, active compounds read low). The normalized growth by setting is: under setting [18], 0.957; under setting [7], 1; under setting [14], 1; under setting [9], 0.999; under setting [10], 0.989; under setting [11], 1. Also, the normalized growth under setting [15] is 0.99, the normalized growth under setting [12] is 1.01 and the normalized growth under setting [13] is 1.
Regarding `CCOC(=O)/C(C#N)=C/c1ccc(Br)cc1`, the normalized growth is, setting by setting: under setting [17], 0.971; (S. cerevisiae deletion strains, locus YBR229C, strain ROT2, active compounds read low) 0.805 (active); (S. cerevisiae deletion strains, locus YDL101C, strain DUN1, active compounds read low) 0.875 (active); (S. cerevisiae deletion strains, locus YDL134C, strain PPH21, active compounds read low) 0.972; under setting [3], 0.893; (S. cerevisiae deletion strains, locus YEL061C, strain CIN8, active compounds read low) 0.754 (active). The normalized growth runs as follows: under setting [6], 0.903 (active); (S. cerevisiae deletion strains, locus YHR030C, strain SLT2, active compounds read low) 0.258 (active); (S. cerevisiae deletion strains, locus YHR087W, strain rtc3, active compounds read low) 0.821 (active); (S. cerevisiae deletion strains, locus YJL187C, strain SWE1, active compounds read low) 0.846 (active); (S. cerevisiae deletion strains, locus YJR043C, strain POL32, active compounds read low) 0.851 (active); under setting [18], 0.828 (active). Further, the normalized growth is, setting by setting: (S. cerevisiae deletion strains, locus YKL190W, strain CNB1, active compounds read low) 0.804 (active); (S. cerevisiae deletion strains, locus YLR039C, strain RIC1, active compounds read low) 0.646 (active); (S. cerevisiae deletion strains, locus YLR058C, strain SHM2 (second series), active compounds read low) 0.977; (S. cerevisiae deletion strains, locus YLR085C, strain ARP6, active compounds read low) 0.375 (active); (S. cerevisiae deletion strains, locus YLR262C, strain YPT6, active compounds read low) 0.72 (active); (S. cerevisiae deletion strains, locus YML094W, strain GIM5, active compounds read low) 0.828 (active). Also, the normalized growth (S. cerevisiae deletion strains, locus YMR219W, strain ESC1, active compounds read low) is 0.926 (active); the normalized growth under setting [7] is 0.913; the normalized growth under setting [8] was 0.836 (active); the normalized growth (S. cerevisiae deletion strains, locus YNL298W, strain CLA4 (second series), active compounds read low) was 0.717 (active); the normalized growth under setting [15] is 0.967; the normalized growth (S. cerevisiae deletion strains, locus YNR030W, strain Alg12, active compounds read low) was 0.765 (active). The normalized growth is, setting by setting: (S. cerevisiae deletion strains, locus YOL006C, strain TOP1, active compounds read low) 0.593 (active); under setting [13], 0.865; under setting [16], 0.717 (active); (S. cerevisiae deletion strains, locus YPR135W, strain CTF4, active compounds read low) 0.585 (active); (S. cerevisiae strains, strain wild type, active compounds read low) 0.954.
